Inconclusive results are not listed. Some compounds were tested as several samples or in several runs, with calls that do not always agree. Active and inactive are the calls of the source. How the source made its calls, unless noted: active means hit-call score of the fitted dose curve at least 0.9, where 1 is the maximum; inconclusive means response in the unintended direction; inactive means score below 0.9.

The nature of test [1]: ATG_GLI_CIS: Attagene CIS-FACTORIAL HepG2 Assay for human Zinc Finger Protein GLI1 (AID 2282945; active means hit-call score of the fitted dose curve at least 0.9, where 1 is the maximum; inactive means score below 0.9). As to conditions: HepG2, Attagene cis-factorial reporter mRNA, GLI element; actives raise or lower the signal. The gist of the method: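 Transiently transfected HepG2 cells report endogenous transcription factor activity via cis-element-driven reporter units. After 24 h compound exposure, reporter mRNA was measured by RT-PCR with capillary electrophoresis; bidirectional fitting against DMSO baseline.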

Test [2] can be described thus: ATG_GRE_CIS: Attagene CIS-FACTORIAL HepG2 Assay for human Glucocorticoid Response Elements (GRE) (AID 2282947; active means hit-call score of the fitted dose curve at least 0.9, where 1 is the maximum; inactive means score below 0.9). The following applies: HepG2 GRE cis-reporter, Attagene multiplex mRNA; actives raise or lower the signal. Summed up: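 Read-out: fluorescent reporter-transcript fragments separated by capillary electrophoresis after RT-PCR. Transiently transfected HepG2 cells carrying cis-element-driven reporter units were dosed for 24 h; gain or loss of signal fitted against DMSO control.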

Test [3] concerns the target Hepatocyte nuclear factor 6 (Homo sapiens) (UniProt Q9UBC0). The test is described as follows: ATG_HNF6_CIS: Attagene CIS-FACTORIAL HepG2 Assay for human Hepatocyte Nuclear Factor 6 (HNF6) (AID 2282952; active means hit-call score of the fitted dose curve at least 0.9, where 1 is the maximum; inactive means score below 0.9). As to conditions: HepG2 Attagene cis-factorial HNF6 reporter transcription; actives raise or lower the signal. Summed up: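 Endogenous transcription factor activity in human HepG2 liver cells was captured through cis-regulated reporter constructs. After 24 h treatment, reporter mRNA was measured by RT-PCR with capillary electrophoresis, and activity was fitted in both directions relative to DMSO.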

For test [4], the target named is Heat shock factor protein 1 (Homo sapiens) (UniProt Q00613). The test is described as follows: ATG_HSE_CIS: Attagene CIS-FACTORIAL HepG2 Assay for human Heat Shock Transcription Factor 1 (HSE) (AID 2282953; active means hit-call score of the fitted dose curve at least 0.9, where 1 is the maximum; inactive means score below 0.9). As to conditions: HepG2 HSE cis-reporter, Attagene RNA transcription; actives raise or lower the signal. The gist of the method: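 Read-out: fluorescence of reporter-specific RT-PCR fragments separated by capillary electrophoresis. HepG2 carrying transfected cis-element reporter units; 24 h dosing; activity fitted in both directions relative to DMSO baseline.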

A short description of test [5]: ATG_PBREM_CIS: Attagene CIS-FACTORIAL HepG2 Assay for human Phenobarbital-responsive Enhancer Module (PBREM) (AID 2282955; active means hit-call score of the fitted dose curve at least 0.9, where 1 is the maximum; inactive means score below 0.9). The following applies: HepG2 PBREM cis-reporter, Attagene multiplexed transcription; actives raise or lower the signal. Summed up: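 Endogenous transcription factors in human liver HepG2 cells drive a PBREM cis-element reporter, whose transcript level after 24 h treatment is quantified by RT-PCR with capillary electrophoresis; activity fitted in both directions against DMSO.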

The target of test [6] is Signal transducer and activator of transcription 3 (Homo sapiens) (UniProt P40763). Put plainly: ATG_STAT3_CIS: Attagene CIS-FACTORIAL HepG2 Assay for human Signal Transducer and Activator of Transcription 3 (STAT3) (AID 2282963; active means hit-call score of the fitted dose curve at least 0.9, where 1 is the maximum; inactive means score below 0.9). As to conditions: HepG2, Attagene cis-factorial STAT3 reporter transcription; actives raise or lower the signal. The gist of the method: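 Readout: fluorescent reporter mRNA fragments resolved by capillary electrophoresis. Setup: HepG2 transfected with MRTUs reporting endogenous transcription-factor activity, dosed 24 h. Gain or loss of signal fitted bidirectionally against DMSO control.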

Test [7] addresses Hepatocyte nuclear factor 4-alpha (Homo sapiens) (UniProt P41235). Put plainly: ATG_HNF4a_TRANS: Attagene TRANS-FACTORIAL HepG2 Assay for human Hepatocyte Nuclear Factor 4 alpha (HNF4a) (AID 2282982). As to conditions: HepG2 HNF4a transactivation reporter, mRNA readout. The gist of the method: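 Transient MRTU transfection of HepG2, 24 h dosing. Readout: reporter mRNA via RT-PCR + capillary electrophoresis, fluorescence; activity fit upward relative to DMSO control.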

A short description of test [8]: ATG_M_06_TRANS: Attagene TRANS-FACTORIAL HepG2 Assay for M06 Transcription Factor (Internal Marker) (AID 2282983). The following applies: HepG2 Attagene TRANS M06 internal marker reporter. The gist of the method: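 Human liver HepG2 cells bearing transiently transfected chimeric NR-GAL4 reporter units were treated with chemicals for 24 h. Total RNA was reverse-transcribed, reporter sequences amplified and labelled, then quantified by capillary electrophoresis. Activity was fitted upward relative to DMSO.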

Test [9] is described as follows: ATG_NRF2_ARE_CIS: Attagene CIS-FACTORIAL HepG2 Assay for human Nuclear Factor Erythroid 2 Related Factor 2 (NFR2) response to Antioxidant Response Elements (ARE) (AID 2282992; active means hit-call score of the fitted dose curve at least 0.9, where 1 is the maximum; inactive means score below 0.9;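 on AC50: reporter mRNA level measured by RT-PCR and capillary electrophoresis fluorescence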). As to conditions: HepG2 Attagene ARE/NRF2 reporter, transcription factor activity; actives raise or lower the signal. The gist of the method: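 Endogenous transcription factor activity in human liver HepG2 cells is tracked via a cis-element-driven reporter within a multiplexed set. mRNA induction is read by RT-PCR and capillary electrophoresis after 24 h, with DMSO as baseline.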

Test [10] deals with human Retinoid X Receptor beta (RXRb), RXRB (gene 6257) (UniProt P28702). The test is described as follows: ATG_RXRb_TRANS: Attagene TRANS-FACTORIAL HepG2 Assay for human Retinoid X Receptor beta (RXRb) (AID 2283013). The gist of the method:
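After a 24 h incubation with test chemical, transfected HepG2 cells carrying NR-Gal4 fusions and GAL4-UAS reporter transcription units yield RNA whose reporter cDNA is FAM-labelled, HpaI-cut and sized by capillary electrophoresis; increases over DMSO are scored.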

The target of test [11] is Cellular tumor antigen p53 (Homo sapiens) (UniProt P04637). The test is described as follows: TOX21_p53_BLA_p3_ratio: Tox21 HCT-116 p53 Agonism Beta-lactamase Assay, Ratio, Phase 3 (AID 2283596). Summed up: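 Cells were seeded at 4000/well, rested 5 h at 37C, then dosed with DMSO compound solutions (217-fold dilution) for 16 h. CCF4-AM substrate was loaded for 2 h at room temperature, and the 460/530 nm emission ratio was fitted for gain of signal versus DMSO.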

Test [12] has the same target. The test is described as follows: TOX21_p53_BLA_p5_ratio: Tox21 HCT-116 p53 Agonism Beta-lactamase Assay, Ratio, Phase 5 (AID 2283599). Summed up: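 HCT-116 p53-bla cells (4000/well) plated 5 h, dosed with compound (217-fold DMSO dilution) for 16 h at 37 C; CCF4-AM substrate 2 h at room temperature. Activity is the 460/530 nm emission ratio (405 nm excitation), fitted in gain-of-signal direction versus DMSO.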

Test [13] in a line: TOX21_p53_BLA_p5_viability: Viability Assessment in the Tox21 HCT-116 p53 Agonism Beta-lactamase Assay, Phase 5 (AID 2283600). The gist of the method: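 Viability is taken from cellular ATP content, measured by luciferase luminescence in the same wells after the beta-lactamase ratio read. Cells are seeded at 4000 per well and exposed to DMSO-dissolved compounds, diluted 217-fold, for 16 h.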

Test [14] concerns the target Cellular tumor antigen p53 (Homo sapiens) (UniProt P04637). Put plainly: TOX21_p53_BLA_p4_ratio: Tox21 HCT-116 p53 Agonism Beta-lactamase Assay, Ratio, Phase 4 (AID 2283601). Summed up:
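HCT-116 p53 beta-lactamase reporter cells (4000/well) preincubated 5 h, then compound (217-fold dilution of DMSO stock) for 16 h at 37C. CCF4-AM substrate added 2 h at room temperature; 460/530 nm emission ratio fitted upward versus DMSO.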

A short description of test [15]: ATG_NF_kB_CIS: Attagene CIS-FACTORIAL HepG2 Assay for human Nuclear Factor Kappa B (NF-kB) (AID 2282991; active means hit-call score of the fitted dose curve at least 0.9, where 1 is the maximum; inactive means score below 0.9). The following applies: HepG2 Attagene cis-factorial NF-kB reporter mRNA; actives raise or lower the signal. The gist of the method: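 Transient MRTU transfection of human HepG2 liver cells → 24 h chemical exposure → total RNA, oligo(dT) RT → PCR, 6-FAM primer extension, HpaI digest 2 h 37 C → CE fragment analysis. Bidirectional fitting, DMSO negative control.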

Test [16] can be described thus: ATG_Oct_MLP_CIS: Attagene CIS-FACTORIAL HepG2 Assay for human Octamer-Binding Transcription Factor (Oct) (AID 2282993; active means hit-call score of the fitted dose curve at least 0.9, where 1 is the maximum; inactive means score below 0.9). The following applies: HepG2 Attagene cis-factorial Oct reporter, mRNA; actives raise or lower the signal. Summed up:
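Read-out: reporter mRNA via RT-PCR plus capillary electrophoresis of 6-FAM-labelled fragments. Transiently transfected HepG2, 24 h exposure, endogenous TF activity on cis elements. Gain or loss of signal fitted relative to DMSO.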

A short description of test [17]: ATG_SREBP_CIS: Attagene CIS-FACTORIAL HepG2 Assay for human Sterol Regulatory Element Binding (SREBP) (AID 2282962; active means hit-call score of the fitted dose curve at least 0.9, where 1 is the maximum; inactive means score below 0.9). As to conditions: HepG2 Attagene cis-factorial SREBP reporter, mRNA; actives raise or lower the signal. The gist of the method:
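Endogenous factor activity is measured in HepG2 through multiplexed reporter units under cis-element control. Following a 24 h incubation, reporter transcripts are reverse-transcribed, PCR-amplified and sized by capillary electrophoresis; activity is fitted in both directions relative to DMSO.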

Test [18] addresses human Peroxisome Proliferator-activated Receptor alpha (PPARa), PPARA (gene 5465) (UniProt Q07869). The test is described as follows: ATG_PPARa_TRANS: Attagene TRANS-FACTORIAL HepG2 Assay for human Peroxisome Proliferator-activated Receptor alpha (PPARa) (AID 2283001).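 On AC50: potency for gain of reporter signal over DMSO so agonist or activator.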 The gist of the method:
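Transient HepG2 transfection, GAL4-UAS reporters, NR-Gal4 chimeras; 24 h compound exposure. Readout: reporter transcripts by RT-PCR, 6-FAM primer extension, HpaI digest, capillary electrophoresis. Positive direction vs DMSO baseline.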

A short description of test [19]: TOX21_p53_BLA_p2_viability: Viability Assessment in the Tox21 HCT-116 p53 Agonism Beta-lactamase Assay, Phase 2 (AID 2283591).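 Further: compound exposure lasted 16 h at 37 °C; actives lower the ATP signal meaning cytotoxicity.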 The gist of the method:
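HCT116 p53-bla cells, 4000/well, dosed after 5 h plating (217-fold dilution of DMSO stocks) and incubated 16 h at 37C. Viability taken as cellular ATP by CellTiter-Glo luminescence after 30 min RT; signal loss marks cytotoxicity.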

Test [20] in a line: TOX21_p53_BLA_p3_viability: Viability Assessment in the Tox21 HCT-116 p53 Agonism Beta-lactamase Assay, Phase 3 (AID 2283593).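 Further: cells exposed to compound for 16 h before reading.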 Summed up: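 HCT116 cells, 4000/well, dosed 5 h after plating by pin transfer (217-fold dilution from DMSO stock) and incubated 16 h at 37C, 5% CO2. Viability read as ATP luminescence with CellTiter-Glo after 30 min at room temperature.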

Sequence of Cellular tumor antigen p53 (Homo sapiens) (P04637 whole entry, looked up): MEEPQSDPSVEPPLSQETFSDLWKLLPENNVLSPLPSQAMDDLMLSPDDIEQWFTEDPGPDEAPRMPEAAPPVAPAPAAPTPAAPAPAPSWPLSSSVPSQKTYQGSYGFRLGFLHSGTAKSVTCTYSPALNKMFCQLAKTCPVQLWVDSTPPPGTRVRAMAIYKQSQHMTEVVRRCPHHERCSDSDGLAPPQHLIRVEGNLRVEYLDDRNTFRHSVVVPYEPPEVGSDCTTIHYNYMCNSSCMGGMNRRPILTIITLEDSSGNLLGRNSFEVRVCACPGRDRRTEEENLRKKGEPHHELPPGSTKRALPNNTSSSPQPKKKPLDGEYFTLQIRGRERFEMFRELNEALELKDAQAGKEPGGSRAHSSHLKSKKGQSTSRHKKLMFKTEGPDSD
Sequence of Hepatocyte nuclear factor 4-alpha (Homo sapiens) (P41235 whole entry, looked up): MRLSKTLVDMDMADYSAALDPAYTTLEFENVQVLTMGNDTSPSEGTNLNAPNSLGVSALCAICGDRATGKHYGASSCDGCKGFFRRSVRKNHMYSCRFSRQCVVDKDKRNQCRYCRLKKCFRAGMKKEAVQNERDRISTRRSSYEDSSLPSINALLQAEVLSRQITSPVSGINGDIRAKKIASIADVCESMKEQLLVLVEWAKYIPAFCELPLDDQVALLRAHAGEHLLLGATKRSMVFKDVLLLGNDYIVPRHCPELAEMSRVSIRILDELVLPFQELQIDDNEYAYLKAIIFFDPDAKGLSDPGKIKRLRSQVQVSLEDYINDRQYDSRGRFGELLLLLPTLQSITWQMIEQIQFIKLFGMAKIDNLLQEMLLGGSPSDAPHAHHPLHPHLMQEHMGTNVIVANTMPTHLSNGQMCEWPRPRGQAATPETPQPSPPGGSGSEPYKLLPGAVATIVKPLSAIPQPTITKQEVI
Sequence of Signal transducer and activator of transcription 3 (Homo sapiens) (P40763 whole entry, looked up, the tested form may be a part): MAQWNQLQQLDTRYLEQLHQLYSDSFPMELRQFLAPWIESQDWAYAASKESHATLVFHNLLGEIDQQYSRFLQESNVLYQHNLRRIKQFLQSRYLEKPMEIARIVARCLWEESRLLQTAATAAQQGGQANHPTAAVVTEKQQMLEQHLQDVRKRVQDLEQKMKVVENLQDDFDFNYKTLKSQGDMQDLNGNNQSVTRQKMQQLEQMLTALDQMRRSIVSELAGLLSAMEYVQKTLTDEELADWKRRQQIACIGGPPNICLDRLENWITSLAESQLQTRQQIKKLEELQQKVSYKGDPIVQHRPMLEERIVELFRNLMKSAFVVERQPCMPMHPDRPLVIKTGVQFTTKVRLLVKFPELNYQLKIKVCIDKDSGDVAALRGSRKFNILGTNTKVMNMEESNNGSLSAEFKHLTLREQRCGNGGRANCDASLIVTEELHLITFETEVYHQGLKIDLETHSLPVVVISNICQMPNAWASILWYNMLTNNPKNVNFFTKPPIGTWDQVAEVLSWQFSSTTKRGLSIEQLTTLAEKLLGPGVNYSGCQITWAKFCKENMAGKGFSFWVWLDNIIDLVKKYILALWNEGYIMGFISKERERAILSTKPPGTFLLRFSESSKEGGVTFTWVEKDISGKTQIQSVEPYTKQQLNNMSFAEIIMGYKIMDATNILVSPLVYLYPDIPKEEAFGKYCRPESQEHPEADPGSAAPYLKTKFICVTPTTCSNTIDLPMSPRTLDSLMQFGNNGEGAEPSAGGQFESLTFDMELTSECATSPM
Sequence of human Peroxisome Proliferator-activated Receptor alpha (PPARa), PPARA (gene 5465) (Q07869 whole entry, looked up, the tested form may be a part): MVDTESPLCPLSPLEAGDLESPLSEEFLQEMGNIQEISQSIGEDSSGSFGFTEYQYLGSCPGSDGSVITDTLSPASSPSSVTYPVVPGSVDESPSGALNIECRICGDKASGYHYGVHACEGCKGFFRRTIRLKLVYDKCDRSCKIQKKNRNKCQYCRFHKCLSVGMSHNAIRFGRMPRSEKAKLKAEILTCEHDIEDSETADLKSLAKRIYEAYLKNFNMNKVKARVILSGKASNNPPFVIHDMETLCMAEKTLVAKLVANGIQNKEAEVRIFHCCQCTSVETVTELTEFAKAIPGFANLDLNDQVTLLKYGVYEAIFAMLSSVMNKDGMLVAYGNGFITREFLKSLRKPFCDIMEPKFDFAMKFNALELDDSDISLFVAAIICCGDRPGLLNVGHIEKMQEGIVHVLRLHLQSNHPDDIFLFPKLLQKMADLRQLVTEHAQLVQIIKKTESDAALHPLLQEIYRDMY
Sequence of Hepatocyte nuclear factor 6 (Homo sapiens) (Q9UBC0 whole entry, looked up): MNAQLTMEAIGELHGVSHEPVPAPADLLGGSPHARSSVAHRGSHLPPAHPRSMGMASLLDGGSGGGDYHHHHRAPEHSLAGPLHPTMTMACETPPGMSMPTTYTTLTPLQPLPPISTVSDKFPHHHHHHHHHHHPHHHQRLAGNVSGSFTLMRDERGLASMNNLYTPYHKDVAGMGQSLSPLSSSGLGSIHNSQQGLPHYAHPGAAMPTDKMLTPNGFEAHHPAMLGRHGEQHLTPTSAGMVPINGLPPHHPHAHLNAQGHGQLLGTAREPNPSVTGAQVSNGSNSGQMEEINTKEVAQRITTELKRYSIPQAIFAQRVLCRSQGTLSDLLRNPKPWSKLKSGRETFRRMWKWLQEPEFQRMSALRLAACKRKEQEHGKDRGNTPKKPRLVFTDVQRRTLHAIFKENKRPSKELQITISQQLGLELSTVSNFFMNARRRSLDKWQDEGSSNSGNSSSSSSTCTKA
Sequence of human Retinoid X Receptor beta (RXRb), RXRB (gene 6257) (P28702 whole entry, looked up, the tested form may be a part): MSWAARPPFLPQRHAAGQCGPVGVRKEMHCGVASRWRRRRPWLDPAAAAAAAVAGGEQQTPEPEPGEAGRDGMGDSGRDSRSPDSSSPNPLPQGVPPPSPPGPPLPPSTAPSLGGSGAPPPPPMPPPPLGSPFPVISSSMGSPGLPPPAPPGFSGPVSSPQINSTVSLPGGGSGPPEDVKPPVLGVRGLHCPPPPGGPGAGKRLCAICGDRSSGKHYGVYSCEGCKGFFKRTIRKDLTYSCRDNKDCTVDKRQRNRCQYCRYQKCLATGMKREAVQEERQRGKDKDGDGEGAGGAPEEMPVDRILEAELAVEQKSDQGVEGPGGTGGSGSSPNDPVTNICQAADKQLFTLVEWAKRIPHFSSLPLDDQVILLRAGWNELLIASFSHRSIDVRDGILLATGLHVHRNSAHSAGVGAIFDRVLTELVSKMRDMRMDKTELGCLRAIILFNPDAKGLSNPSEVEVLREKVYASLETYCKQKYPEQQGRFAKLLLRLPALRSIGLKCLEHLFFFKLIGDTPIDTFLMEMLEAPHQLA
Sequence of Heat shock factor protein 1 (Homo sapiens) (Q00613 whole entry, looked up, the tested form may be a part): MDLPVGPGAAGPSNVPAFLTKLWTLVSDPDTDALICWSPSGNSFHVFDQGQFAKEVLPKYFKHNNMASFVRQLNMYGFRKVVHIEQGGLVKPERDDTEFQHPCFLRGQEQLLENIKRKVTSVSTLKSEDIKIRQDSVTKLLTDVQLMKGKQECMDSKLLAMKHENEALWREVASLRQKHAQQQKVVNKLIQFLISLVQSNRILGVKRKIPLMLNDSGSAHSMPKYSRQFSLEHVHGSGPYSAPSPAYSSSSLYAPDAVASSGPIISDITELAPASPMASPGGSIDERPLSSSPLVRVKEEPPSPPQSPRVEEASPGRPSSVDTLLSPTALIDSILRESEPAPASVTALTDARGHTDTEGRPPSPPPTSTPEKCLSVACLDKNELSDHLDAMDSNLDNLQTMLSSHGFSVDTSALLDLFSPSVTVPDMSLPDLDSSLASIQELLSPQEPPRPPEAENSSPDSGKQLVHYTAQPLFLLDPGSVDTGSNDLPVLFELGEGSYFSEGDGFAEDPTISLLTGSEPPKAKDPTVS

Regarding `COc1cccc(OC)c1C(=O)O`, the result in test [1], in test [2], in test [3], in test [4], in [5] and in [6] was inactive. Further, the result in test [7], in test [8], in [9], in test [10], in [11] and in test [12] was inactive. Also, the molecule was called inactive in test [13] and in test [14].
Regarding `CCOc1ccc2c(c1)C(C)CC(C)(C)N2` (stereo unspecified), the outcome in test [1], in [2], in [3], in [4], in test [5] and in [6] was inactive. In addition, the outcome in [8], in test [15] and in test [16] was inactive. The AC50 – broadly, the midpoint of the concentration-response curve, whichever way the signal moves – in [10] is 37.7 µM (active).
For the molecule `CCCc1c(OCCCCc2nn[nH]n2)ccc(C(C)=O)c1O`, the outcome in test [2], in test [3], in [4], in test [5], in test [6] and in [7] was inactive. The result in test [8], in [15], in test [16], in test [19], in test [20] and in [11] was inactive. Besides, the outcome in test [12] and in [13] was inactive. The AC50 was 37.4 µM (active) in [17]; 27.7 µM (active) in test [18]; 20.4 µM (active) in test [10]; 30.1 µM (active) in test [11]; 26.6 µM (active) in [12].
As to `CC/C=C\CCO`, the outcome in test [2], in test [4], in test [6], in test [7], in test [8] and in [9] was inactive. For the same molecule, the result in test [18], in test [12] and in test [13] was inactive.
`C=CC(C)(CCC=C(C)C)OC(=O)c1ccccc1` (stereo unspecified): the outcome in [1], in [2], in test [3], in test [4], in test [6] and in test [8] was inactive. Also, the molecule was classed as inactive in [15], in test [16], in test [18], in [19], in test [20] and in [11]. Besides, the result in test [12], in test [13] and in test [14] was inactive. Moreover, the AC50 in [9] is 98 µM (active).
In the case of `CC1=CCCC(C)(C)C12CCC(C)O2` (stereo unspecified), the call in test [3], in test [4], in [6], in test [7], in test [8] and in test [10] was inactive. Also, the result in test [11], in test [12], in test [13] and in test [14] was inactive. Also, the AC50 in test [9] was 17.5 µM (active).
As for `c1ccc2c(c1)Oc1ccccc1S2`, the AC50 is 173 µM (active) in test [1] and 146 µM (active) in test [17]. Besides, the molecule was called inactive in test [2], in test [4], in test [5], in test [6], in test [8] and in test [15]. Moreover, the molecule was classed as inactive in [18], in test [10], in [19], in test [20], in [12] and in [14].
As for `CC[N+](CC)(CC(=O)Nc1c(C)cccc1C)Cc1ccccc1`, the outcome in [1], in [3], in test [17], in test [6], in test [7] and in [9] was inactive. For the same molecule, in [18], the outcome was inactive.
Consider `CC[N+](CC)(CC(=O)Nc1c(C)cccc1C)Cc1ccccc1` (tested in a mixture with another compound), for which the molecule was classed as inactive in test [3], in test [17], in [7], in test [8], in test [9] and in [16].
Regarding `CC(=O)CC(=O)OC(C)(C)C`, the call in test [19], in test [20], in test [11], in test [12] and in test [14] was inactive.
Consider `O=C(O)/C=C/C(=O)O`, for which the call in [1], in test [2], in test [5], in [17], in [6] and in test [8] was inactive. In addition, the result in test [15], in [9], in [16] and in [18] was inactive.
